The values that follow come from PubChem BioAssay (NCI).

SMILES strings stand for the structures. This is part of a sample that, as a whole, favours compounds with a hit. Of some 83,000 tested, about 20% had one in any assay.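 Negative percent growth values reflect cell death: -40 means 40% of the cells present at the start died, and -100 means all died.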 Values without a mark were called inactive. The source made the active and inactive calls. The calls were made as follows: active = growth percent below 10; inactive = the rest.

Holding throughout (assay): NCI-60 one-dose screen, 48 h (100 = growth as untreated, 0 = no growth, -100 = all killed)
The subject of one assay is 786-0 renal. The conditions noted are these: 10 µM unless noted.
For the next assay, the system named is DU-145 prostate. As to conditions: 10 µM unless noted.
The test system of the next assay is MDA-MB-231 breast. The conditions noted are these: 10 µM unless noted.
The subject of another assay is SF-268 CNS. The conditions noted are these: 10 µM unless noted.
The test system of the next assay is SF-539 CNS. The conditions noted are these: 10 µM unless noted.
In another assay the test system is M14 melanoma. As to conditions: 10 µM unless noted.
The subject of the next assay is HCT-15 colon. The conditions noted are these: 10 µM.
In the next assay the test system is SNB-19 CNS. As to conditions: 10 µM unless noted.
A further assay concerns UACC-62 melanoma. The conditions noted are these: 10 µM unless noted.
Another assay has as its system SN12C renal. The conditions noted are these: 10 µM unless noted.
For the next assay, the system named is ACHN renal. The conditions noted are these: 10 µM unless noted.
The subject of another assay is MOLT-4 leukemia. The conditions noted are these: 10 µM.
The test system of another assay is OVCAR-8 ovarian. As to conditions: 10 µM unless noted.
Another assay deals with SK-OV-3 ovarian. As to conditions: 10 µM unless noted.
The next assay has as its system NCI/ADR-RES ovarian. The conditions noted are these: 10 µM unless noted.
For a further assay, the system named is T-47D breast. As to conditions: 10 µM unless noted.
The subject of another assay is MDA-MB-435 melanoma. The conditions noted are these: 10 µM unless noted.
For the next assay, the system named is SW-620 colon. As to conditions: 10 µM unless noted.
Another assay concerns HCT-116 colon. The conditions noted are these: 10 µM unless noted.
In another assay the test system is KM12 colon. As to conditions: 10 µM unless noted.

As for `COc1ccc(C(c2ccc(OC)cc2)C(Cl)(Cl)Cl)cc1`, the growth in the assay with 786-0 renal was 74.4%; in the assay with DU-145 prostate, 107%; with MDA-MB-231 breast it was 93%; with SF-268 CNS it was 88.6%; in the assay on SF-539 CNS, 79.5%; in the assay on M14 melanoma, 84.5%. Besides, the growth in the assay on HCT-15 colon was 91.8%; in the assay with SNB-19 CNS, 84%; in the assay with UACC-62 melanoma, 84.7%; in the assay on SN12C renal, 97.8%; with ACHN renal it was 92.1%; with MOLT-4 leukemia, 85.8%. The growth is 86.7% in the assay with OVCAR-8 ovarian; 96.2% in the assay on SK-OV-3 ovarian; 89.6% in the assay on NCI/ADR-RES ovarian; 68.4% with T-47D breast; 72.4% with MDA-MB-435 melanoma; 89.4% in the assay with SW-620 colon. Moreover, the growth is 61.8% in the assay on HCT-116 colon and 83.8% in the assay on KM12 colon.

For the compound `O=CN1N=C(c2ccc3c(c2)OCO3)CC1c1sc(N(CCCl)CCCl)nc1Cl` (stereo not drawn), the growth is 87.8% in the assay on 786-0 renal; 107% with DU-145 prostate; 89.9% in the assay with MDA-MB-231 breast; 93.7% in the assay with SF-268 CNS; 102% in the assay on SF-539 CNS; 102% in the assay with M14 melanoma. Also, the growth in the assay on HCT-15 colon is 99.5%; in the assay with SNB-19 CNS, 91%; in the assay with UACC-62 melanoma it was 77.5%; in the assay with SN12C renal it was 94.8%; in the assay with ACHN renal, 93.4%; in the assay with MOLT-4 leukemia, 79.3%. Besides, the growth is 92.9% in the assay on OVCAR-8 ovarian; 90% in the assay on SK-OV-3 ovarian; 101% with NCI/ADR-RES ovarian; 84.1% with T-47D breast; 97.6% with MDA-MB-435 melanoma; 92.9% with SW-620 colon. Besides, the growth in the assay on HCT-116 colon was 83.8%; in the assay with KM12 colon it was 93.9%.

As for `CNC(=O)Oc1cc(C(C)C)ccc1Sc1ccc(C(C)C)cc1OC(=O)NC`, the growth is 105% in the assay on 786-0 renal; 72.8% in the assay with DU-145 prostate; 58.4% in the assay on MDA-MB-231 breast; 60.2% with SF-268 CNS; 56.8% in the assay with SF-539 CNS; 89.2% in the assay on M14 melanoma. Also, the growth is 28.6% in the assay with HCT-15 colon; 79% in the assay with SNB-19 CNS; 47.2% with UACC-62 melanoma; 85.3% with SN12C renal; 81.6% with ACHN renal; 26.8% in the assay with MOLT-4 leukemia. Besides, the growth was 66.9% with OVCAR-8 ovarian; 80.1% in the assay with SK-OV-3 ovarian; 54.1% in the assay on NCI/ADR-RES ovarian; 77.7% with T-47D breast; 4.24% (active) in the assay on MDA-MB-435 melanoma; 43.6% with SW-620 colon. In addition, the growth in the assay on HCT-116 colon is 66.5%; in the assay on KM12 colon, 57.9%.

As for `COc1ccc2c(c1)NC1=C(C(=O)OC1)C2c1cc(OC)c(OC)c(OC)c1` (stereo not drawn), the growth with 786-0 renal is 18.8%; in the assay with DU-145 prostate, -24.7% (active); with MDA-MB-231 breast, 6.08% (active); with SF-268 CNS it was 22.6%; in the assay on SF-539 CNS, -4.41% (active); in the assay on M14 melanoma, 6.44% (active). Besides, the growth in the assay with HCT-15 colon was 15.3%; in the assay with SNB-19 CNS, 47.3%; in the assay on UACC-62 melanoma, 44.7%; with SN12C renal, 23.1%; in the assay on ACHN renal it was 31.1%; with MOLT-4 leukemia it was 5.82% (active). In addition, the growth with OVCAR-8 ovarian was 15.2%; in the assay with SK-OV-3 ovarian it was 36.9%; in the assay on NCI/ADR-RES ovarian, -34.5% (active); in the assay on T-47D breast it was 25.1%; in the assay on MDA-MB-435 melanoma it was -35.5% (active); in the assay on SW-620 colon it was 17.9%. The values for the growth in the assay on HCT-116 colon and with KM12 colon were 5.07% (active) and -4.06% (active), respectively.

For `Cc1cc(C)nc(C)c1.[Cl][Hg][Cl]`, the growth in the assay on 786-0 renal is 104%; with DU-145 prostate, 102%; in the assay on MDA-MB-231 breast it was 118%; in the assay on SF-268 CNS, 102%; with SF-539 CNS, 103%; with M14 melanoma, 97.3%. Also, the growth in the assay on HCT-15 colon is 101%; in the assay on SNB-19 CNS, 104%; in the assay on UACC-62 melanoma, 95%; in the assay with SN12C renal it was 104%; in the assay with ACHN renal it was 101%; with MOLT-4 leukemia, 92%. Further, the growth in the assay on OVCAR-8 ovarian is 100%; in the assay with SK-OV-3 ovarian, 110%; with NCI/ADR-RES ovarian, 102%; in the assay with T-47D breast, 81.8%; with MDA-MB-435 melanoma, 83.9%; in the assay with SW-620 colon, 105%. Also, the growth in the assay on HCT-116 colon is 108%; in the assay with KM12 colon it was 96.2%.

For `CCCC(C)(C)c1ccc2c(c1)OC(C)(C)[C@@H]1CC=C(C)C[C@@H]21`, the growth in the assay on 786-0 renal was 98.8%; in the assay with DU-145 prostate, 108%; in the assay with MDA-MB-231 breast it was 108%; with SF-268 CNS it was 93%; with SF-539 CNS, 104%; in the assay on M14 melanoma, 99.7%. Besides, the growth in the assay on HCT-15 colon was 107%; with SNB-19 CNS, 103%; with UACC-62 melanoma, 98%; with SN12C renal, 105%; in the assay on ACHN renal, 105%; in the assay with MOLT-4 leukemia, 95.6%. Besides, the growth in the assay on OVCAR-8 ovarian was 97.7%; in the assay on SK-OV-3 ovarian it was 89.2%; in the assay with NCI/ADR-RES ovarian, 98.9%; in the assay with T-47D breast it was 97.2%; with MDA-MB-435 melanoma, 105%; with SW-620 colon, 97.3%. Besides, the growth in the assay on HCT-116 colon is 87.6%; with KM12 colon, 103%.

For `CCC(CC)(c1ccccc1)C(OC(N)=O)c1ccccc1` (stereo not drawn), the growth with 786-0 renal is 82.9%; in the assay with DU-145 prostate it was 98.4%; in the assay on MDA-MB-231 breast, 94.7%; in the assay with SF-268 CNS, 93.9%; in the assay with SF-539 CNS, 103%; in the assay on M14 melanoma, 83.6%. Further, the growth in the assay with HCT-15 colon is 80%; in the assay on SNB-19 CNS, 88.1%; with SN12C renal it was 81.8%; in the assay with ACHN renal, 87.4%; with MOLT-4 leukemia it was 80.2%; in the assay on OVCAR-8 ovarian, 92.5%. The growth is 66.5% in the assay on SK-OV-3 ovarian; 79.9% with NCI/ADR-RES ovarian; 82.2% in the assay with T-47D breast; 50.6% in the assay with MDA-MB-435 melanoma; 81% with SW-620 colon; 62.4% with HCT-116 colon. Further, the growth in the assay on KM12 colon is 83.8%.

For the compound `NC(=O)C(Br)CBr` (stereo not drawn), the growth in the assay with DU-145 prostate was -28.2% (active); in the assay on MDA-MB-231 breast it was 14.3%; in the assay with SF-268 CNS, -23.1% (active); in the assay on SF-539 CNS, 39.2%; with M14 melanoma it was -88.3% (active); in the assay with HCT-15 colon, -7.98% (active). For the same compound, the growth in the assay with SNB-19 CNS is 80.1%; in the assay on UACC-62 melanoma, 19.9%; in the assay on SN12C renal it was 22%; with ACHN renal it was -76.2% (active); in the assay with MOLT-4 leukemia it was -62.1% (active); in the assay with OVCAR-8 ovarian it was -24.1% (active). Further, the growth in the assay with SK-OV-3 ovarian was 80%; in the assay with NCI/ADR-RES ovarian it was 15.3%; with T-47D breast, 1.22% (active); in the assay on MDA-MB-435 melanoma it was -73.3% (active); with SW-620 colon it was -59.3% (active); with HCT-116 colon it was -92.7% (active). Also, in the assay with KM12 colon, the growth was 71.4%.
